For 35 compounds, composite z-score results are on record in PubChem BioAssay.

The nature of the first test: small molecules captured by biotinylated probe aFGF2 – biochemical, small-molecule microarray, fluorescence 635/667, stem cell growth factor project, primary screen (AID 1067).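 Further: measures binding of biotinylated aFGF2 protein to printed compounds on slides; z-score merges feature fluorescence and signal-to-noise across triplicate slides.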 Particulars: higher = more signal.
`CCC(CC)C(O)C1C=CC2C(=O)N(c3ccccc3)C(=O)C2N1Nc1ccc(C(C)C)cc1` (stereo unspecified): the composite z-score is 0.0495.

`C=C(C)C1CCC(C(O)C2C=CC3C(=O)N(C)C(=O)C3N2N2CCCCC2)CC1` (stereo unspecified) returned a composite z-score of 0.118.

`O=C1NC(=O)C2C1C=CC(C(O)c1cccc3ccccc13)N2Nc1ccc(Cl)cc1Cl` (stereo unspecified): the composite z-score was -0.0752.

Regarding `C=CCOC(=O)[C@H]1[C@@H]2C(=O)O[C@@H](c3ccccc3)[C@@H](c3ccccc3)N2[C@@H](c2ccc(OCCOC(=O)[C@@H]3C[C@@H]4C(=O)N[C@@H](CCCCN(C)C)C(=O)N4[C@@H]3c3ccc(O)cc3)cc2)[C@]12C(=O)Nc1ccccc12`, the composite z-score was -0.113.

The compound `CCOC(=O)C1=CC[C@@H](c2ccccc2C(F)(F)F)N(S(=O)(=O)c2ccc(C)cc2)[C@H]1c1ccc(C#N)cc1` yielded a composite z-score of 0.0625.

With `CCCNC(=O)[C@@H]1c2ccccc2C(=O)N(C(C)C)[C@H]1c1ccc(CO)cc1`, the composite z-score was -0.112.

The next test is described as follows: small molecules captured by biotinylated probe aFGF10 – biochemical, small-molecule microarray, fluorescence 635/667, stem cell growth factor project, primary screen (AID 1071).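 Further: score merges 667 nm spot intensity and signal to noise from triplicate slides.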 The settings on record: higher = more signal.
Turning to `C=C(/C(=C/C[C@H](OC(C)=O)c1ccccc1OCCO)c1cc(C(=O)OC)ccc1OC)C(C)C`, the composite z-score amounted to 0.826.

`C[N+](C)(C)CCCC[C@@H]1NC(=O)[C@H]2C[C@@H](C(=O)NCCCCCCN)[C@@H](c3ccc(O)cc3)N2C1=O` displayed a composite z-score of 0.575.

On to `COc1ccccc1CN1C(=O)c2ccccc2[C@](Cc2ccccc2I)(C(=O)NCC(F)(F)F)[C@@H]1c1ccc(CO)cc1`, for which the composite z-score turned out to be 1.21.

`O=C(NCc1ccccc1)[C@@H]1c2ccccc2C(=O)N(Cc2ccccc2C(F)(F)F)[C@H]1c1ccc(CO)cc1` gave a composite z-score of -0.0459.

Compound `COC(=O)[C@H](Cc1ccccc1)N1CC(/C=C/C2CC2)=C[C@H]1[C@H](O)Cc1ccccc1` displayed a composite z-score of 0.6.

`CCOC(=O)C1=CC[C@@H](c2ccc(OCc3ccccc3)c(OC)c2)N(S(=O)(=O)c2ccc(C)cc2)[C@H]1c1ccc(SC)cc1` had a composite z-score of 1.02.

`COc1cccc(/C=C/C=O)c1` registered a composite z-score of 0.505.

As for `CC(=O)NCCCC[C@@H]1NC(=O)[C@H]2C[C@@H](C(=O)NCCCC[N+](C)(C)C)[C@@H](c3cccc(OCCO)c3)N2C1=O`, the composite z-score amounted to 1.23.

Regarding `O=C1C2C=CC(C(O)c3ccccc3)N(Nc3ccccc3F)C2C(=O)N1c1ccccc1` (stereo unspecified), the composite z-score is 0.373.

As to `CCOC(=O)C[C@H]1[C@H](OC(=O)c2ccccc2-c2ccccc2)[C@@H](NC(=O)c2ccc(-c3ccccc3)cc2)c2cc(OCCCO)ccc2N1C(=O)c1ccc2ccccc2n1`, the composite z-score was determined as 0.754.

`CO[C@]12C=C(Br)[C@@H](C[C@@H]1c1cccc(C)c1)[C@@]1(CO1)C2=O` gave a composite z-score of 0.211.

For `[N-]=[N+]=Nc1ccccc1[C@@H]1OC(c2ccc(OCCCO)cc2)=N[C@]1(Cc1ccccc1)C(=O)NCC(O)CO` (stereo partly specified), the composite z-score amounted to 0.881.

`COc1ccc([Si](C)(C)[C@@H]2[C@@H](CCn3cc([C@H](O)c4ccccc4)nn3)O[C@]3(C(=O)N(Cc4ccc(N5CCC5=O)cc4)c4ccccc43)[C@H]2C)cc1` came in with a composite z-score of -0.127.

Turning to `C=CCC(OC(C)=O)[C@@H]1[C@@H](N(Cc2ccc(-c3cccc(C(F)(F)F)c3)o2)C(=O)c2ccc(C)cc2)c2cc(OCCCO)ccc2N1C(=O)c1ccc2ccccc2c1` (stereo partly specified), the composite z-score came out at 0.298.

In turn, `C=CCC(OC(C)=O)[C@@H]1[C@@H](N(Cc2cccc3ccccc23)C(=O)Cc2ccc(F)cc2)c2cc(OCCCO)ccc2N1C(=O)c1ccc2ccccc2n1` (stereo partly specified) displayed a composite z-score of 0.0908.

`C[C@H]1NC(=O)[C@@]23C(=O)N[C@@H](Cc4ccccc4)C2[C@H](C)[C@@]2(C)O[C@H]2C3/C=C/C/C=C\CNC(=O)[C@H](Cc2ccccc2)NC1=O` (stereo partly specified) yielded a composite z-score of 0.533.

Compound `CCCCCCCCCCC(O)C1C=CC2C(=O)N(C)C(=O)C2N1Nc1ccc([N+](=O)[O-])cc1[N+](=O)[O-]` (stereo unspecified) displayed a composite z-score of 0.131.

Regarding `NCCCCCCNC(=O)[C@@H]1C[C@@H]2C(=O)N[C@@H](CCCCN)C(=O)N2[C@@H]1c1cccc(OCCO)c1`, the composite z-score was -0.127.

With `N#Cc1ccc(C(O)C2C=CC3C(=O)N(c4ccccc4)C(=O)C3N2Nc2ccccc2)cc1` (stereo unspecified), the composite z-score was found to be 0.77.

For `CC1=C([C@H](O)CCc2ccccc2)[C@H](CO)[C@@H]2C(=O)N(C)C(=O)[C@@H]2C1`, the composite z-score was found to be 0.0805.

`CCOC(=O)C1=CC[C@@H](c2cccc(Cl)c2)N(S(=O)(=O)c2ccc(C)cc2)C1` displayed a composite z-score of 0.336.

As for `COCCOC(=O)N1C(=O)[C@@]2(c3cc(C#Cc4ccc(OC)cc4)ccc31)[C@H](C(=O)Nc1nc3ccccc3s1)[C@H]1C(=O)O[C@H](c3ccccc3)[C@H](c3ccccc3)N1[C@@H]2c1ccc(O)cc1`, the composite z-score was determined as 0.445.

Turning to `COc1ccc(C#Cc2ccc3c(c2)[C@]2(C(=O)N3)[C@H](c3ccc(O)cc3)N3[C@H](c4ccccc4)[C@H](c4ccccc4)OC(=O)[C@H]3[C@@H]2C(=O)O)cc1`, the composite z-score amounted to 0.831.

Compound `CC(C)C[C@@H]1NC(=O)[C@@H]2C[C@H](C(=O)NCCCCCN)[C@H](c3ccc(O)cc3)N2C1=O` displayed a composite z-score of 0.335.

As to `CN1C(=O)C2C=CC(C(O)c3ccc(F)cc3)N(Nc3ccccc3)C2C1=O` (stereo unspecified), the composite z-score amounted to 0.208.

Take `CCC[C@@H]1C[C@@]1(CCC)[C@@H](NC(=O)OCc1ccccc1)c1ccc(-c2ccccc2)cc1`: the composite z-score is -0.68.

Compound `COc1ccc(NC(=O)O[C@H]2[C@H](OC(=O)Nc3ccccc3)[C@H](OC(=O)Nc3ccccc3)[C@@H](OC)O[C@@H]2CO)cc1` had a composite z-score of 1.19.

Consider `CC(C)[Si](C#C[Si](C(C)C)(C(C)C)C(C)C)(O[C@H](C)c1cn([C@H](CO)Cc2ccccc2)nn1)C(C)C`, for which the composite z-score is 0.215.

With `[N-]=[N+]=NCc1ccccc1[C@@H]1OC(c2ccc(OCCCO)cc2)=N[C@]1(CCS(=O)(=O)c1ccccc1)C(=O)NCC(O)CO` (stereo partly specified), the composite z-score stood at 0.367.

For the compound `CCC(CC)C(O)C1C=CC2C(=O)N(c3ccccc3)C(=O)C2N1Nc1ccc(C(C)C)cc1` (stereo unspecified), the composite z-score was 0.687.

`C=C(C)C1CCC(C(O)C2C=CC3C(=O)N(C)C(=O)C3N2N2CCCCC2)CC1` (stereo unspecified): the composite z-score turned out to be 0.82.

`O=C1NC(=O)C2C1C=CC(C(O)c1cccc3ccccc13)N2Nc1ccc(Cl)cc1Cl` (stereo unspecified) came in with a composite z-score of 0.51.

For `C=CCOC(=O)[C@H]1[C@@H]2C(=O)O[C@@H](c3ccccc3)[C@@H](c3ccccc3)N2[C@@H](c2ccc(OCCOC(=O)[C@@H]3C[C@@H]4C(=O)N[C@@H](CCCCN(C)C)C(=O)N4[C@@H]3c3ccc(O)cc3)cc2)[C@]12C(=O)Nc1ccccc12`, the composite z-score amounted to 0.389.

As for `CCOC(=O)C1=CC[C@@H](c2ccccc2C(F)(F)F)N(S(=O)(=O)c2ccc(C)cc2)[C@H]1c1ccc(C#N)cc1`, the composite z-score amounted to 0.692.

On to `CCCNC(=O)[C@@H]1c2ccccc2C(=O)N(C(C)C)[C@H]1c1ccc(CO)cc1`, for which the composite z-score was -0.303.
